Source: PubChem BioAssay (The Scripps Research Institute Molecular Screening Center)
Only some compounds are listed: those with a hit (about 0.9% of all), similar ones and a draw of the others.
PPARg SRC-1 ag = PPARgamma-driven SRC-1 recruitment agonism; PPARgamma-SRC-1 coactivator recruitment biochemical assay; activation, % at 8 µM; actives 0.41% (n = 200,000); AID 631; in the data active = activation above about 19%
Target sequence (P37231 whole entry, looked up): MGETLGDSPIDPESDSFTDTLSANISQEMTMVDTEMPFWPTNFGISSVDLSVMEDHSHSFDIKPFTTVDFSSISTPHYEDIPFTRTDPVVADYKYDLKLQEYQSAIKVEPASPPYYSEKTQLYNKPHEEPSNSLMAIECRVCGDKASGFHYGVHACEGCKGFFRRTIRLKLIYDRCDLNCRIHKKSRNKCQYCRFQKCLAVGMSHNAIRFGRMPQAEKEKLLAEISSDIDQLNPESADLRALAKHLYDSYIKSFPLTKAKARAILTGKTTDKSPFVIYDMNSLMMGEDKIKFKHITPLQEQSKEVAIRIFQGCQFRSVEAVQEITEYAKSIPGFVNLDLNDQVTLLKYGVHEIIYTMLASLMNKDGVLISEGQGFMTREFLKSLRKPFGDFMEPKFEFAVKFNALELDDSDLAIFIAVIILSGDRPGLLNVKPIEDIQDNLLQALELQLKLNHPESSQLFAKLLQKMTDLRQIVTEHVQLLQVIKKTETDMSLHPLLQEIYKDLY
PPARg SRC3 recr = PPARgamma-driven SRC-3 recruitment agonism; P37231; biochemical PPARgamma/SRC-3 coactivator recruitment assay; activation, % at 8 µM; actives 0.26% (n = 200,000); AID 731; in the data active = activation above about 23%
PPARg SRC2 recr = promotes SRC-2 coactivator recruitment by human PPARgamma | actives 0.34% (n = 200,000) | PPARgamma LBD-SRC-2 recruitment, biochemical | activation, % at 8 µM | AID 1032
SRC1 TRFRET art = TR-FRET artefact, counter-screen to PPARgamma/SRC-1 agonist assay; TR-FRET ratio at 8 µM; TR-FRET detection artefact counter-screen, emission ratio; stronger effect = higher value; actives 0.34% (n = 99,000); in the data active = TR-FRET ratio above about 2300
TR-FRET SRC-2 ct = flags TR-FRET format artefacts in PPARgamma SRC-2 recruitment agonist screen. AID 1049. actives 0.4% (n = 200,000). TR-FRET artefact counter-screen; stronger effect = higher value. TR-FRET ratio at 8 µM; in the data active = TR-FRET ratio above about 2000
SRC3 TRFRET art = counter-screen for PPARgamma SRC-3 recruitment agonists: TR-FRET artefact; PPARgamma/SRC-3 format; stronger effect = higher value; TR-FRET ratio at 8 µM; actives 0.39% (n = 99,000); in the data active = TR-FRET ratio above about 2000
PPARg SRC2 ag = human PPARgamma SRC-2 recruitment agonism, confirmation. activation, % at 8 µM. biochemical SRC-2 recruitment by PPARgamma. actives 52% (n = 790). shares compounds with PPARg SRC3 recr. AID 1297
PPARg SRC1 conf = human PPARgamma SRC-1 recruitment agonism, confirmation | shares compounds with PPARg SRC3 recr | PPARgamma–SRC-1 coactivator recruitment biochemical assay | activation, % at 8 µM | actives 43% (n = 790) | AID 1300; in the data active = activation above about 20%
PPARg SRC3 conf = confirmation of agonists of SRC-3 recruitment by human PPARgamma | shares compounds with PPARg SRC3 recr | biochemical PPARgamma-SRC-3 coactivator recruitment, agonist mode | activation, % at 8 µM | actives 29% (n = 790) | AID 1301; in the data active = activation above about 24%
Numbers stand for hits; i = inactive; nt = no result given. Rule as the data show it, unless noted: active = activation above about 22%; inactive = the rest.

SMILES	PPARg SRC-1 ag	PPARg SRC3 recr	PPARg SRC2 recr	SRC1 TRFRET art	TR-FRET SRC-2 ct	SRC3 TRFRET art	PPARg SRC2 ag	PPARg SRC1 conf	PPARg SRC3 conf
CCCC(=O)Nc1nnc(-c2ccco2)s1	i	i	i	nt	i	nt	nt	nt	nt
CCN1CCN(C(=O)CSc2cc(=O)n(C)c3ccccc23)CC1	33	i	i	2968	2412	2490	29	i	i
Cc1cccc(OCC(=O)Nc2nnc(-c3ccco3)s2)c1	27.9	i	28.0	2686	2106	2164	35.9	28.3	i
COC(=O)CSc1nnc2n1C(C)(C)Cc1ccccc1-2	i	i	i	nt	i	nt	nt	nt	nt
Cc1onc(-c2ccccc2Cl)c1C(=O)Nc1nnc(-c2ccc(F)cc2)s1	i	32	22	nt	i	nt	i	i	i
NC(=O)C1CCN(CC(=O)N2N=CCC2c2ccccc2)CC1 (configuration not stated)	i	i	i	i	i	i	nt	nt	nt
COc1cccc(NC(=S)NCc2ccc3c(c2)cc(C)n3C)c1	i	i	i	2579	i	i	nt	nt	nt
O=C1CSC2=NCN(c3ccc4c(c3)OCO4)CN12	i	i	i	nt	i	nt	nt	nt	nt
COc1ccc2c(C)cc(=S)[nH]c2c1	32	i	22	2499	1987	2185	i	i	i
CCCC(=O)Nc1nc(C)c(C(C)=O)s1	35	i	30	2803	2441	2466	32	21	i
Cn1c(=O)cc(SCC(=O)Nc2ccc3c(c2)OCO3)c2ccccc21	31.9	42.5	59.6	nt	2627	nt	42.1	27.6	27.1
CCOc1cc(CNc2ccc(N(C)C)cc2)cc(Br)c1OCC(=O)NC(C)(C)C	55	128	123	nt	3290	nt	i	i	i
CC(=O)NS(=O)(=O)c1ccc(NC(=O)CC(C)c2ccccc2)cc1 (configuration not stated)	i	i	i	i	i	i	nt	nt	nt
Cc1ccc2nc(NC(=S)NC(=O)c3ccco3)sc2c1	22	i	29	2516	2308	2144	56	44	37
O=C(CSc1ncnc2c1oc1ccccc12)Nc1cccc(F)c1	25	43	22	nt	i	nt	30	24	i
CC(=O)C1=C(O)C(=O)N(c2nccs2)C1c1ccccc1 (configuration not stated)	i	i	27	nt	i	nt	22	i	i
CN1/C(=C\C=N\O)C(C)(C)c2ccccc21	i	i	i	i	i	i	nt	nt	nt
COc1cc(OC)cc(C(=O)NCC(=O)OCC(=O)/C=C2/N(C)c3ccccc3C2(C)C)c1	i	i	i	i	i	i	nt	nt	nt
Cc1nc2ccc(NC(=O)CCS(=O)(=O)c3ccccc3)cc2s1	i	i	i	i	i	i	nt	nt	nt
CCSc1nc2c(c(=O)[nH]c(=O)n2C)n1C	i	i	i	nt	i	nt	nt	nt	nt
CCn1c(=O)cc(SCC(=O)NCc2cccnc2)c2ccccc21	21	i	i	nt	i	nt	i	i	i
O=C(Oc1ccc(Cl)c2cccnc12)C12CC3CC(CC(C3)C1)C2	i	i	i	i	i	i	nt	nt	nt
CS(=O)(=O)Nc1ccc(-c2n[nH]c(=S)n2-c2ccccc2)cc1	19	i	i	nt	i	nt	i	i	i
Cn1c(=O)cc(SCC(=O)NCc2ccco2)c2ccccc21	28	38	36	nt	2082	nt	33	22	i
O=c1cc2c(nn1Cc1ccccc1Cl)-c1ccccc1CC2	i	i	i	nt	i	nt	nt	nt	nt
SMILES	PPARg SRC-1 ag	PPARg SRC3 recr	PPARg SRC2 recr	SRC1 TRFRET art	TR-FRET SRC-2 ct	SRC3 TRFRET art	PPARg SRC2 ag	PPARg SRC1 conf	PPARg SRC3 conf
CCN(CC)c1ccc(/C=C2/C(=O)ON=C2C)cc1	i	26	i	i	i	i	i	i	i
CCn1c(=O)cc(SCC(=O)NCc2ccccn2)c2ccccc21	20.1	i	25.8	nt	i	nt	26.7	i	i
COc1ccccc1C(=O)NC(CCSC)C(=O)NC1CCCCCC1 (configuration not stated)	i	i	i	i	i	i	nt	nt	nt
CC1Cc2cccc3c(O)c(C(=O)c4nn[nH]n4)c(=O)n1c23 (configuration not stated)	i	i	i	i	i	i	nt	nt	nt
Cn1nc(-c2ccccc2)c(C(=O)Nc2ccc(Cl)cc2)c1Cl	i	i	i	nt	i	nt	nt	nt	nt
COc1ccc(C(CC(=O)Nc2ccc(Cl)cc2F)NC(=O)C(F)(F)F)cc1 (configuration not stated)	19	i	i	nt	i	nt	i	i	i
S=C(NCc1ccc2c(c1)OCO2)Nc1ccc2nsnc2c1	61	56	91	3812	2840	3652	23	28	i
Cc1nsc(Nc2ccccc2)c1C#N	i	i	i	i	i	i	nt	nt	nt
COc1ccccc1OCC(=O)Nc1nnc(-c2ccco2)s1	28.5	34.9	30.6	nt	2199	nt	23.8	21.4	i
COC(=O)c1cc(Br)c(=O)n(-c2ccccn2)c1	i	i	i	nt	i	nt	nt	nt	nt
Cc1ccc(NC(=O)CN(C)C(=O)/C=C/c2cccs2)cc1	i	i	i	i	i	i	nt	nt	nt
O=C(COC(=O)c1ccc(Cl)s1)c1ccc[nH]1	i	i	22	i	i	i	i	i	i
CCn1nc(CC(=O)O)c2ccccc2c1=O	i	i	i	i	i	i	nt	nt	nt
O=C(Nn1c(O)c(C=C2N=c3ccccc3=N2)sc1=S)c1cccc(Cl)c1	i	27	i	nt	i	nt	23	i	i
Cc1ccccc1C(=O)OC1OC(=O)C(Cl)=C1N1CCOCC1 (configuration not stated)	i	i	i	i	i	i	nt	nt	nt
COc1ccccc1NC(=O)Cn1cnc2sc(C)c(S(=O)(=O)N3CCCCC3)c2c1=O	i	i	i	i	i	i	nt	nt	nt
O=C(Nc1cccc(NC(=O)c2ccc(Br)o2)n1)c1ccc(Br)o1	19	i	i	nt	i	nt	i	i	i
CCN(CC)c1ccc(/C=C2\NC(=O)NC2=O)cc1	i	i	25	2555	i	i	i	i	i
CCCn1cc(SCC(=O)Nc2ccc3c(c2)OCO3)c2ccccc21	i	i	i	nt	i	nt	nt	nt	nt
Cc1ccc(-n2c(O)c(C=Nc3ccccc3-c3n[nH]c(=S)[nH]c3=O)c3ccccc3c2=O)cc1C	24	23	24	2325	2174	2203	44	33	28
CCOC(=O)c1sc(N2C(=O)C(O)=C(C(=O)c3ccco3)C2c2ccccc2)nc1C (configuration not stated)	i	i	i	nt	i	nt	nt	nt	nt
CN1CCN(C(=O)CSc2cc(=O)n(C)c3ccccc23)CC1	34	i	38	2594	2614	2760	29	i	i
